For this assay, the system named is Rolipram. The experiment in a line: off-target binding across receptor panel, profiling panel, selectivity assay for AVPR1a antagonist project, biochemical, Panlabs HitProfilingScreen (AID 743088). The following applies: Panlabs radioligand binding panel, 30 targets, at 10 µM, stronger effect = higher value.

A number with no mark means an inactive call.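 The calls were made as follows: active = binding inhibited by at least 50%, or stimulated by at least 50%, shown as inhibition of -50% or lower; inactive = the rest.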

As for `O=C(C1CCN(c2ccc(Cl)cn2)CC1)N(CC1CC1)c1ccc(Cl)cc1`, the inhibition of binding is -3%.
